The list is not random: actives were taken first. Their share in the collection is about 8.1%.
SW480 rereplic: A quantitative high throughput screen for small molecules that induce DNA re-replication in SW480 colon adenocarcinoma cells; 1.8% of 340,000 active; SW480 DNA re-replication, Hoechst DNA content imaging, 48 h; Potency, µM (series often up to 46.1 µM), without a hit: at the highest dose re-replication activation, actives largely listed as activators; note: % of control where 0% means no effect; nearly all actives have a fitted effect of over 55% in size
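DNA re-replication was detected as more nuclei of elevated Hoechst intensity after 48 hr exposure to compound (23 nL pinned per well of 250 cells).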
KB-3-1 tox: qHTS assay for MDR1-selective chemotherapeutics: Primary screen using the parental adenocarcinoma cell KB-3-1; KB-3-1 viability, CellTiter-Glo ATP luminescence, 72 h; Potency, µM (top dose mostly 46.1 µM), hits mostly cytotoxic; 1.4% of 400,000 active; note: % is set by controls: 0 for no effect and ±100 for the full control effect; nearly all actives have a fitted effect of over 60% in size
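KB-3-1 parental drug-naive adenocarcinoma cells in DMEM/10% FBS, incubated 72 h at 37 C with pin-transferred compounds across a concentration series. Viability by CellTiter-Glo luminescence; concentration-response curves fitted after normalization.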
MCF10A rerep: A quantitative high throughput screen for small molecules that induce DNA re-replication in MCF 10a normal breast cells | MCF 10A DNA re-replication, Hoechst nuclear intensity, 48 h | Potency, µM (top dose mostly 46.1 µM), without a hit: top-dose activity, positive = re-replication, usual class: activators | 2.9% of 350,000 active | AID 624296, 2012; note: % of control where 0% means no effect; nearly all actives have a fitted effect of over 50% in size
ELG1 repair inh: qHTS screen for small molecules that inhibit ELG1-dependent DNA repair in human embryonic kidney (HEK293T) cells expressing luciferase-tagged ELG1 | HEK293T ELG1-luciferase reporter, luminescence, 16 h; DNA damage induced by 5-fluorouridine | Potency, µM (highest dose often 46.1 µM), without a hit: at the highest dose activity change, negative = inhibition, usual class: inhibitors | 2.3% of 330,000 active; note: % is set by controls: 0 for no effect and ±100 for the full control effect; nearly all actives have a fitted effect of over 55% in size
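DMSO vehicle served as the neutral condition. Each well held 2,000 cells given 5-fluorouridine plus compound; after 16 hr at 37 °C/5% CO2, ONE-Glo was added and luciferase measured 30 min later.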
KB-V1 cytotox: qHTS assay for MDR1-selective chemotherapeutics: Primary screen using the drug-selected MDR subline cells KB-V1 | KB-V1 MDR cells viability, CellTiter-Glo, 72 h | Potency, µM (series often up to 46.1 µM), usual class: cytotoxic | 3.4% of 400,000 active | AID 1347076, 2019; note: % is set by controls: 0 for no effect and ±100 for the full control effect; nearly all actives have a fitted effect of over 60% in size
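Drug-selected KB-V1 cells, grown in DMEM lacking phenol red with 10% FBS, receive compound titrations; after three days at 37 degrees C, surviving cell ATP is quantified by CellTiter-Glo luminescence and responses normalized and curve-fitted.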
* = called active by the depositor; i = inactive; ? = inconclusive; · = no result shown; ! = repeats disagree; [ ] = another dose, or the depositor's remark. Calls come from the whole dose curve; as a rule, active = well fitted curve in the direction sought with a large enough effect; inconclusive = small, poorly fitted or top-dose-only effect, or another doubt; inactive = no such curve, though single readings can be large; an effect the other way counts as inactive or inconclusive. Potency is the fitted concentration of half-maximal effect.

SMILES	SW480 rereplic	KB-3-1 tox	MCF10A rerep	ELG1 repair inh	KB-V1 cytotox
O=C(CCNc1cc(Cl)cc(Cl)c1)c1cccs1	1%	i	23µM*	5%	i
COc1ccc(/C=C/C(=O)c2ccc(NC(=O)c3cccs3)cc2)cc1OC	?	i	9.2µM*	?	21µM*
C[C@H](NC(=O)OC(C)(C)C)C(=O)NCC1CCC(C(=O)N[C@@H](Cc2ccccc2)C(=O)O)CC1 (stereo partly specified)	-12%	i	0%	?	?
C=CCn1cc(C(=O)NCC2CCCO2)c(=O)c2cc(S(=O)(=O)N3CCCCCC3)ccc21 (stereo unspecified)	0%	i	0%	10µM*	?
CC(C)(C)C(=O)N1CCN(c2ccc(NC(=O)c3ccc([N+](=O)[O-])o3)cc2)CC1	1.8µM*	?	1.8µM*	?	?
CS(=O)(=O)N(Cc1ccc(C(=O)NCCSc2ccccn2)cc1)c1ccccc1	2%	i	10%	-35%	5.8µM*
O=[N+]([O-])c1ccc(S(=O)(=O)c2ccccc2)nc1	-13%	i	?	-1%	i
S=Cc1nc2ccccc2[nH]1	·	?	·	·	i
CCc1ccc(N2C(=O)CSC23C(=O)N(Cc2cccc(F)c2)c2ccccc23)cc1 (stereo unspecified)	·	?	·	·	12µM*
Cc1ccnc2nc(C(=O)OCC(=O)Nc3ccc([N+](=O)[O-])cc3Br)nn12	-5%	i	-1%	8%	i
CC(=O)N1CCC2(CC1)OC(=O)C(C)=C2C(=O)Nc1cc(C)ccc1C	·	i	·	·	?
OCCNc1ncnc2c1ncn2[C@H]1CN(Cc2ccc(Cl)cc2)C[C@@H](CO)O1	·	i	·	·	?
Cn1cc(/C=C/c2cc[n+](C)cc2)c2cc(Cl)ccc21	11µM*	0.92µM*	13µM*	?	i
Cc1c(CC(=O)NCc2ccccc2)c(=O)oc2c(C)c(O)ccc12	·	13µM*	·	·	?
N#Cc1ccc(-c2ccccc2)nc1SCC(=O)c1cccc(Cl)c1	0%	i	14µM*	18%	i
COc1ccc(CNC(=O)[C@H](Cc2ccccc2)NC(=O)CC[C@H]2O[C@@H](n3ccc(=O)[nH]c3=O)[C@H](O)[C@@H]2O)cc1	·	i	·	·	i
COc1ccccc1NC(=O)Cn1c(=O)n(Cc2ccccc2)c(=O)c2ccccc21	·	i	·	·	i
CCN1CCN(C(c2cccs2)C(C)NC(=O)c2ccccc2OC)CC1 (stereo unspecified)	-2%	i	12%	13%	i
COc1ccc(CNC(=O)c2ccc3nc(CCc4ccccc4)oc3c2)c(OC)c1	·	i	·	·	i
CCOc1ccc(N(CC(=O)Nc2ccccc2OCC)S(=O)(=O)c2c(C)noc2C)cc1	5.8µM*	3.3µM*	1.3µM*	7%	5.8µM*
Cc1nc2ccccn2c(=O)c1NC(=O)c1ccc2c(c1)OCO2	·	i	·	·	i
CN1C(=O)CON=C1c1cccc2ccccc12	·	i	·	·	i
O=S(=O)(c1ccccc1)N(c1ccccc1)S(=O)(=O)c1ccccc1	7%	?	10%	·	9.2µM*
CC(=O)Oc1c(C)c(OC(C)=O)c2c(c1C(C)=O)OC1CC(=O)C(C(C)=O)=C(O)C21C (stereo unspecified)	-19%	i	10%	-19%	?
COC(=O)c1[nH]c2ccccc2c1NC(=O)CN1CCN(C(=O)c2ccco2)CC1	-2%[9.22 µM]	i	6%	21µM*	i
SMILES	SW480 rereplic	KB-3-1 tox	MCF10A rerep	ELG1 repair inh	KB-V1 cytotox
O=C(Nc1ccc(Cl)cc1C(=O)NCC1CCCO1)c1ccc(Cl)cc1Cl (stereo unspecified)	-63%	i	?	?	10µM*
Cc1ccc(NC(=O)C2(c3ccccc3)CC2(Cl)Cl)cc1C (stereo unspecified)	4%	i	21µM*	?	i
CC(=O)Nc1ccc(NC(=O)C(C)Oc2ccc(C)nc2[N+](=O)[O-])cc1 (stereo unspecified)	-3%	i	-1%	15%	i
CC(=O)c1cccc(NC(=O)C2Cc3c(-c4cccc(C(N)=O)c4)ccnc3O2)c1 (stereo unspecified)	·	i	·	·	i
COc1ccc(C(CNC(=O)c2cccc(S(=O)(=O)NCc3ccccc3)c2)N2CCOCC2)cc1 (stereo unspecified)	-1%	i	-4%	0%	18µM*
Fc1ccc(-[n+]2nc(Nc3ccccc3)sc2-c2c3ccccc3cc3ccccc23)cc1	-22%[9.22 µM]	i	-52%	4.6µM*	?
Oc1[nH]c2ccccc2c1N=NC(=S)NCC1CCCO1 (stereo unspecified)	17%	i	-25%	?	12µM*
COc1ccc(/C=N/NC(=O)CCn2cnc(-c3ccccc3)c2-c2ccccc2)cc1OC	21µM*	6.5µM*	8.2µM*	?	?
CC(C)(C)c1ccc(S(=O)(=O)NNC(=O)c2cc3ccccc3[nH]2)cc1	-9%	i	6%	?	i
COc1ccc(C(=O)C2CCCN(C(=O)COc3ccc(C(C)=O)cc3)C2)cc1F (stereo unspecified)	-1%	i	4%	15µM*	?
Cc1cccc(NC(=O)C2CCCN(S(=O)(=O)c3c(C)n[nH]c3C)C2)c1 (stereo unspecified)	·	i	·	·	i
Cc1nn(-c2ccccc2)c(C)c1/C=N/NC(=O)c1cc(-c2cccc3ccccc23)n[nH]1	?	i	?	16µM*	i
COc1ccc(/C=N/NC(=O)c2cccnc2)cc1CSc1ccccn1	13µM*	?	13µM*	?	?
CC(=O)Oc1ccc(C(=O)COC(=O)CNC(=O)COc2ccccc2C)cc1	·	i	·	·	i
Cc1c(NCc2cc(Cl)cc(Cl)c2O)c(=O)n(-c2ccccc2)n1C	12%	i	?	-19%	21µM*
COc1ccc(NC(=O)CSC2=Nc3ccccc3C3=NC(CC(=O)NCc4ccc5c(c4)OCO5)C(=O)N23)cc1 (stereo unspecified)	·	i	·	·	i
CCOC(=O)N1CCN(Cc2nc(N)nc(Nc3ccc(Oc4ccccc4)cc3)n2)CC1	0%	i	?	12µM*	13µM*
Cc1ccc(C2(C)NC(=O)N(CC(=O)Nc3ccc(-c4nc5ccc(C)cc5s4)cc3)C2=O)cc1 (stereo unspecified)	636%	i	18µM*	?	i
CCOc1ccc(NC(=S)N(Cc2ccc(N(C)C)cc2)Cc2ccco2)cc1	10%	i	19%	?	15µM*
O=C(Nc1ccccc1)Nc1cccc(Cl)c1Cl	-1%	i	11%	?	?
CCN(CC)S(=O)(=O)c1ccc2c(c1)nc(CCC(=O)Nc1ccc3c(c1)OCO3)n2CC	-5%	i	2%	-22%	15µM*
N#Cc1c(-n2ncnc2-c2ccccc2Cl)sc2c1CCCCC2	·	i	·	·	i
COc1ccc([N+](=O)[O-])cc1NC(=O)Nc1ccc(OC)c(OC)c1	-1%	i	18%	15µM*	?
CC(OCC(O)CNCC1COc2ccccc2O1)c1ccc(Cl)cc1 (stereo unspecified)	-5%	i	?	-6%	?
